TDP1 cell CPT – qHTS for Inhibitors of human tyrosyl-DNA phosphodiesterase 1 (TDP1): qHTS in cells in presence of CPT | hit rate 12% among 420,000 | chicken DT40 Tdp1-/-;hTDP1 cells + 20 nM CPT, ATP luminescence, 48 h | Potency, µM (highest dose often 46.2 µM), hits mostly inhibitors; further: nearly all actives have a fitted effect of over 55% in size
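Cell growth measured by CellTiter-Glo luminescence after a minimum 48 h, 37 C compound exposure with 20 nM CPT in Tdp1-knockout DT40 cells stably expressing hTDP1, seeded 400/well; qHTS titration format.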
HT1080NT lethal – qHTS for induction of synthetic lethality in tumor cells producing 2HG: qHTS for the HT-1080-NT fibrosarcoma cell line | HT-1080-NT fibrosarcoma viability, CellTiter-Glo ATP luminescence, 48 h | Potency, µM (series often up to 46.1 µM), usual class: cytotoxic | hit rate 1.6% among 360,000 | AID 686970, 2013;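 further: NT is the 2HG producing partner of a matched IDH1 knockdown line; nearly all actives have a fitted effect of over 55% in size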
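Viability by CellTiter-Glo luminescence after 48 h compound exposure at 37C of HT-1080-NT cells (750/well, RPMI, 5% FBS). % activity scaled between DMSO wells and medium-only wells, then curve-fitted and categorized by curve class.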
DT40 TDP1 no CPT – qHTS for Inhibitors of human tyrosyl-DNA phosphodiesterase 1 (TDP1): qHTS in cells in absence of CPT; Potency, µM (titrated, usually from 46.2 µM), hits mostly inhibitors; AID 686978, 2013; DT40 Tdp1-/- hTDP1 cells, no CPT, ATP luminescence, 48 h; hit rate 15% among 420,000; further: nearly all actives have a fitted effect of over 55% in size
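Stably hTDP1-transfected Tdp1-null chicken DT40 cells were treated with library compounds minus camptothecin and grown for at least 48 hr at 37 °C, after which cellular ATP was quantified by luminescence.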
KB-3-1 tox – qHTS assay for MDR1-selective chemotherapeutics: Primary screen using the parental adenocarcinoma cell KB-3-1 | KB-3-1 viability, CellTiter-Glo ATP luminescence, 72 h | Potency, µM (highest dose often 46.1 µM), hits mostly cytotoxic | hit rate 1.4% among 400,000; further: nearly all actives have a fitted effect of over 60% in size
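Luminescent ATP read-out (CellTiter-Glo) measures survival of drug-naive KB-3-1 cells after 72 h compound exposure at 37 °C. Titration series was screened from lowest to highest concentration, with DMSO vehicle plates as background controls.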
KB-V1 MDR tox – qHTS assay for MDR1-selective chemotherapeutics: Primary screen using the drug-selected MDR subline cells KB-V1. KB-V1 MDR cells viability, CellTiter-Glo, 72 h. Potency, µM (highest dose often 46.1 µM), hits mostly cytotoxic. hit rate 3.4% among 400,000; further: nearly all actives have a fitted effect of over 60% in size
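Readout: CellTiter-Glo luminescence, 10 min after addition. Cells: KB-V1 MDR subline, 72 h at 37 degrees C with compound. Analysis: corrected, normalized data fitted to concentration-effect curves.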
HT1080 IDH1KD tx – qHTS for induction of synthetic lethality in tumor cells producing 2HG: qHTS for the HT-1080-IDH1KD cell line; HT-1080 IDH1 knockdown viability, ATP luminescence, 48 h; Potency, µM (series often up to 46.1 µM), actives largely listed as cytotoxic; hit rate 2% among 360,000
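In this qHTS, HT-1080 cells depleted of IDH1 are exposed for 48 h at 37 °C to compound titrations. Toxicity is scored from CellTiter-Glo luminescence, with DMSO as full viability and medium alone as none.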
Each line names hits and unclear results; the compound was inactive in the other large screens. Compounds with a hit are over-represented: about 19% of the library has one in this group of screens. The call rests on the fitted dose curve; in most records, active means well fitted curve in the direction sought with a large enough effect; inconclusive means small, poorly fitted or top-dose-only effect, or another doubt; inactive means no such curve, though single readings can be large; an effect the other way counts as inactive or inconclusive.

Cc1cc(C)c(NC(=O)C(C)Sc2nc3ccc(N4C(=O)c5ccccc5C4=O)cc3s2)c(C)c1 (stereo unspecified)	TDP1 cell CPT inconclusive, DT40 TDP1 no CPT 35.5µM
COc1ccc2nc(C)cc(Nc3ccc(Cl)c(Cl)c3)c2c1	TDP1 cell CPT 2.1µM, DT40 TDP1 no CPT 1.8µM, KB-3-1 tox inconclusive, KB-V1 MDR tox inconclusive (no result: HT1080NT lethal, HT1080 IDH1KD tx)
Cc1cccc(N2CCN(S(=O)(=O)c3ccc4c(c3)C(C)(C)C(=O)N4C)CC2C)c1 (stereo unspecified)	TDP1 cell CPT inconclusive
Cc1ccc(NC(=O)c2ccccc2-c2ccc(C(F)(F)F)cc2)cc1S(=O)(=O)N1CCOCC1	TDP1 cell CPT inconclusive, DT40 TDP1 no CPT 15µM
COc1cc(NC(=O)CN(c2ccc(C)cc2)S(=O)(=O)c2cccc3nonc23)cc(OC)c1	TDP1 cell CPT inconclusive, DT40 TDP1 no CPT 18.4µM (no result: HT1080NT lethal, HT1080 IDH1KD tx)
COc1ccc(-c2noc(N3CCCC(C(=O)Nc4ccc(F)cc4F)C3)n2)cc1 (stereo unspecified)	TDP1 cell CPT inconclusive, DT40 TDP1 no CPT inconclusive, KB-V1 MDR tox inconclusive
CCOc1ccc2c(c1)NC(c1cccs1)=NC(c1ccc(F)cc1)=N2	TDP1 cell CPT 23µM, DT40 TDP1 no CPT inconclusive (no result: HT1080NT lethal, HT1080 IDH1KD tx)
CC(C)Oc1ccc(C(=O)NC2(C(F)(F)F)N=C3SCCN3C2=O)cc1 (stereo unspecified)	none
COc1ccccc1CCn1c(=O)c(-c2ccc(F)c(F)c2)nc2cncnc21	none (no result: HT1080NT lethal, KB-3-1 tox, KB-V1 MDR tox, HT1080 IDH1KD tx)
COc1ccc(-c2ccc(CN3C(C(C)C)C(=O)N(Cc4cn(CC5CCCCC5)nn4)CCS3(=O)=O)cc2)cc1OC (stereo unspecified)	TDP1 cell CPT inconclusive, DT40 TDP1 no CPT 1.6µM
Cc1ccc(C)c(OCCCN2CCc3ccccc3C2)c1	TDP1 cell CPT 11.6µM, DT40 TDP1 no CPT inconclusive, HT1080 IDH1KD tx inconclusive
COCCCNC(=O)c1ccccc1SC	none
CS(=O)(=O)N(Cc1ccco1)CC(O)Cn1cc(C=O)c2ccccc21 (stereo unspecified)	TDP1 cell CPT inconclusive
O=[N+]([O-])c1ccc(C=Nc2cccc3ccccc23)s1	TDP1 cell CPT 21µM, DT40 TDP1 no CPT 21µM, KB-3-1 tox inconclusive, KB-V1 MDR tox inconclusive, HT1080 IDH1KD tx 23µM
Cc1ccccc1C(=O)NCC(=O)OC(C)C(=O)NC(C)CCc1ccccc1 (stereo unspecified)	DT40 TDP1 no CPT inconclusive
COc1ccccc1C1NC(=O)CS1 (stereo unspecified)	KB-3-1 tox inconclusive
Cc1cccc(OCCNc2ccc(C(F)(F)F)cc2[N+](=O)[O-])c1	none
CCOC(=O)C1(Cc2cccc(OC)c2)CCCN(C(=O)c2ccccc2C)C1 (stereo unspecified)	TDP1 cell CPT inconclusive, DT40 TDP1 no CPT 16µM, KB-V1 MDR tox inconclusive
COc1ccc(CNC(=O)N2CCN(c3cccc(Cl)c3)CC2)cc1OC	TDP1 cell CPT inconclusive, DT40 TDP1 no CPT inconclusive, KB-V1 MDR tox inconclusive
CCNC(=O)/C(C#N)=C/c1c(N2CCN(c3ccccc3)CC2)nc2ccccn2c1=O	TDP1 cell CPT inconclusive, DT40 TDP1 no CPT inconclusive
CC(=O)Oc1ccc(OC(C)=O)c(SCCCCCCl)c1	TDP1 cell CPT 2.1µM, HT1080NT lethal inconclusive, DT40 TDP1 no CPT 2.9µM, HT1080 IDH1KD tx inconclusive
CCCNC(=O)c1cccc(Br)c1	none
CCCN(CC(=O)Nc1ccccc1OC)C(=O)c1ccc2[nH]c3c(c2c1)CC(C)CC3 (stereo unspecified)	TDP1 cell CPT inconclusive, DT40 TDP1 no CPT inconclusive, KB-3-1 tox inconclusive, KB-V1 MDR tox 16µM
Cc1cc(C)c(C(=O)N2CCCC(Nc3ccc(C)c(C)c3)C2)o1 (stereo unspecified)	TDP1 cell CPT inconclusive, DT40 TDP1 no CPT inconclusive, KB-V1 MDR tox inconclusive
c1ccc2c(-c3nc4ccccc4[nH]3)cccc2c1	TDP1 cell CPT 9.2µM, HT1080NT lethal inconclusive, DT40 TDP1 no CPT 4.61µM, KB-3-1 tox 20.6µM, KB-V1 MDR tox 4.61µM, HT1080 IDH1KD tx 18.4µM
Cc1ccc(-c2nc(CN(Cc3c(C)nn(C)c3C)C(C)C)c(C)o2)o1	none
CS(=O)(=O)Nc1ccc(C2=NN(C(=O)c3ccco3)C(c3ccccc3)C2)cc1 (stereo unspecified)	TDP1 cell CPT inconclusive, DT40 TDP1 no CPT inconclusive, KB-V1 MDR tox 16µM
COc1ccc(S(=O)(=O)Nc2ccccc2C(=O)Nc2nc(-c3ccc(F)cc3)cs2)cc1OC	TDP1 cell CPT inconclusive, HT1080NT lethal inconclusive, DT40 TDP1 no CPT 16µM, KB-3-1 tox inconclusive, KB-V1 MDR tox 15µM, HT1080 IDH1KD tx inconclusive
Cc1cc(C(=O)N(C)CC(=O)Nc2ccc(Cl)c(C(F)(F)F)c2)no1	DT40 TDP1 no CPT 16µM, KB-V1 MDR tox inconclusive
Cc1ccc(S(=O)(=O)N2CCN(C(=O)CC(C)n3nc(C)c(Cl)c3C)CC2)cc1 (stereo unspecified)	none
COCCNC(=S)N/N=C/c1ccc(OCc2ccc(C(=O)OC)cc2)c(OC)c1	TDP1 cell CPT inconclusive, DT40 TDP1 no CPT 23.1µM, KB-V1 MDR tox inconclusive
COc1ccc(C(=O)OCC(=O)NC(=O)NC2CCCC2)cc1OC	TDP1 cell CPT inconclusive, KB-V1 MDR tox inconclusive
Cc1cccc(N2CCN(C(=O)NCc3ccc(Cl)cc3)CC2)c1	TDP1 cell CPT inconclusive, HT1080NT lethal inconclusive, DT40 TDP1 no CPT 20.6µM, KB-3-1 tox 23.1µM, KB-V1 MDR tox 8.2µM, HT1080 IDH1KD tx inconclusive
COc1ccc2cc(C3CC(c4ccco4)=NN3S(C)(=O)=O)c(Cl)nc2c1 (stereo unspecified)	TDP1 cell CPT inconclusive, DT40 TDP1 no CPT inconclusive
COc1cccc(NC(=O)CSc2nc3c(sc4ccccc43)c(=O)n2CCN(C)C)c1	TDP1 cell CPT 14.6µM, DT40 TDP1 no CPT inconclusive
O=C(C1CC12CCN(Cc1cccc3cccnc13)CC2)N1CCN(Cc2cccs2)CC1 (stereo unspecified)	TDP1 cell CPT 1.6µM, DT40 TDP1 no CPT inconclusive (no result: HT1080NT lethal, KB-3-1 tox, KB-V1 MDR tox, HT1080 IDH1KD tx)

Source: PubChem
